Compounds with a hit are over-represented: about 1.8% of the library has one in this group of screens.
RGS4 inhibitor = inhibitors of human regulator of G protein signaling 4 | 0.039% of 390,000 active | Transcreener GDP fluorescence polarization, RGS4-accelerated GTP hydrolysis | P49798 | Potency, µM (series often up to 114 µM), for the others: at the highest dose activity change, negative = inhibition, hits mostly inhibitors; also: % is scaled to controls: 0 for no effect and ±100 for the full control effect; nearly all actives have a fitted effect of over 75% in size
Target sequence (P49798 whole entry, looked up): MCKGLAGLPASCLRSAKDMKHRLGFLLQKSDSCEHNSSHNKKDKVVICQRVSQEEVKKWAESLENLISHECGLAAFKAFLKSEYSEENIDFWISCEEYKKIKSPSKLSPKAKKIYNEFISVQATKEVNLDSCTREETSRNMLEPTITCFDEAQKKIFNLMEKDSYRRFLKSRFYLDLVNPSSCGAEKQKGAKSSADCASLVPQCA
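MLSMR compounds (23 nl, pin-transferred) preincubated 10 min at room temperature with a 500nM (2x) first reagent, then RGS4 at 900nM (2x) plus Transcreener GDP mix added; fluorescence polarization (620/688 nm) read before and after 90 min at 30 °C.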
GCN5L2 inh = GCN5L2 (KAT2A) acetyltransferase inhibition. Q92830. GCN5L2 HAT assay, ThioGlo1 CoA-SH fluorescence. Potency, µM (titrated, usually from 58.9 µM), for inactives: at the top dose activity change, negative = inhibition, most hits filed as inhibitors. 0.21% of 390,000 active. AID 504327; also: % is scaled to controls: 0 for no effect and ±100 for the full control effect
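Preincubate 20nM GCN5L2 with compound 15 min, RT → add 50uM ThioGlo1 + 75uM H3(1-25) + 70uM acetyl-CoA → read fluorescence 0 and 20 min. Primary qHTS; fluorescent artifacts likely.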
GLP-1R inv ag = acts as inverse agonist at human GLP-1 receptor; HEK293 GLP-1R CRE-luciferase, luminescence, 24 h; GLP-1R form is constitutively active; Potency, µM (doses to about 38.3 µM), inactives show at the top dose activity change, negative = inhibition, hits mostly inhibitors; 1.6% of 410,000 active; AID 624417; also: % is scaled to controls: 0 for no effect and ±100 for the full control effect; nearly all actives have a fitted effect of over 55% in size
Target sequence (P43220 whole entry, looked up): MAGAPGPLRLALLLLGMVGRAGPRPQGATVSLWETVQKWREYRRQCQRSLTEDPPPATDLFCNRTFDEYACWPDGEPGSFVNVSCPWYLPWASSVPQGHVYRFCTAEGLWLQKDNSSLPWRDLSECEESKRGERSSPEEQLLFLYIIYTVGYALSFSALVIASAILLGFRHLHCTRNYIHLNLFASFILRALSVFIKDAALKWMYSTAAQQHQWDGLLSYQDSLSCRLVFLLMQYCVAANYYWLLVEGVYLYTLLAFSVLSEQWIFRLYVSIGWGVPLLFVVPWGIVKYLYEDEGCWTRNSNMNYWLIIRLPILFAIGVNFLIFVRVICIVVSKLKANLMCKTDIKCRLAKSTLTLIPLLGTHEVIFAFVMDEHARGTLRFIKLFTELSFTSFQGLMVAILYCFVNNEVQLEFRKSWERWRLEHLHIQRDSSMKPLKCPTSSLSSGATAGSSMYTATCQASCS
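GLP-1R inverse agonism mode: basal reporter luminescence in engineered HEK293 cells measured after one day of compound exposure at 37 deg C, with a 12 min room-temperature detection step.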
GLP1R cytotox = cytotoxic in the GLP-1 receptor inverse agonist counter-screen; 0.13% of 410,000 active; Potency, µM (titrated, usually from 38.3 µM), without a hit: at the top dose activity change, negative = inhibition, most hits filed as inhibitors; HEK293 cAMP-luciferase reporter cells, luminescence, 24 h; AID 624418;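 also: loss of luciferase light is scored as toxicity; % is scaled to controls: 0 for no effect and ±100 for the full control effect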
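Step one: seed cells (200 cells/uL, DMEM with 10% Nu serum, 1% pen-strep). Step two: 12-hour incubation at 37 deg C. Step three: pin 23 nL compound, incubate 24 hr. Step four: add luciferase reagent, read luminescence 12 min later.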
PTHR1 agonist = agonists of human PTHR1 parathyroid hormone receptor. Q03431. HEK293 GP2 PTHR1 cells, GloSensor cAMP luminescence, 1 h. Potency, µM (series often up to 115 µM), for the others: at the highest dose activation, actives largely listed as activators. 0.075% of 410,000 active; also: nearly all actives have a fitted effect of over 55% in size
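HEK-293-derived GP2 cells expressing PTHR1 and a GloSensor cAMP reporter, 3,000/well, plated overnight, given luciferin plus IBMX (each 0.5 mM as added) for 1 h at 37 °C, then compound for 1 h at 37 °C. Luminescence was read after 15 min at room temperature.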
GLP1R ag = activates the human GLP-1 receptor | HEK293 GLP-1R CRE-luciferase, luminescence, 4-6 h; cells express a hypersensitive GLP-1R form | Potency, µM (top dose mostly 45.6 µM), for inactives: at the highest dose activation, actives largely listed as activators | 0.007% of 380,000 active | AID 624172; also: % of control where 0% means no effect
* marks the source's active call; other numbers are inactive results; i = inactive; ? = inconclusive; . = no result given; ! = a repeat was not active; [ ] = remark or other dose. Calls follow the shape of the dose curve; as a rule, active = well fitted curve in the direction sought with a large enough effect; inconclusive = small, poorly fitted or top-dose-only effect, or another doubt; inactive = no such curve, though single readings can be large; an effect the other way counts as inactive or inconclusive. Potency is read from the fitted curve at half-maximal effect.

SMILES | RGS4 inhibitor | GCN5L2 inh | GLP-1R inv ag | GLP1R cytotox | PTHR1 agonist | GLP1R ag
CNC(=S)N(CCc1c(C)[nH]c2ccc(C)cc12)Cc1ccco1 | -14% | -1% | 10µM* | 2% | i | 12%
Cc1cnc(C(=O)OCC(=O)NCc2ccc(Cl)cc2)cn1 | -11% | -3% | 10% | 0% | -3% | -4%
CCN1CCN(c2c(S(=O)(=O)c3ccc(C)c(C)c3)cnc3ccc(F)cc23)CC1 | 10% | -3% | ? | -20% | -12% | 3%
CNC(=O)CN(Cc1ccccc1)S(=O)(=O)c1ccc(Cl)cc1 | -20% | -11% | 13% | 4% | -19% | -1%
CCN(c1ccccc1)S(=O)(=O)c1ccc(OC)c(NC(=O)Cc2ccccc2OC)c1 | -9% | -6% | 10µM* | -12% | -17% | 4%
COCCNC(=S)N/N=C(\C)c1ccc(Cl)s1 | -41% | -20% | 2.2µM* | 2.8µM* | i | 11%
O=C(Nc1ccc(OCC(=O)N2CCC(Cc3ccccc3)CC2)cc1)c1ccco1 | 0% | -16% | 0% | -2% | -17%[57.5 µM] | -6%
O=C(NCCN1CCCCC1)c1ccc(I)cc1 | i | -3% | . | . | . | .
CC(C)C[C@@H](/C=C/S(C)(=O)=O)NC(=O)[C@H](CC(C)C)NC(=O)[C@H](CC(C)C)NC(=O)OCc1ccccc1 | i | 7% | . | . | . | .
CNc1ccccc1C(C)(C)c1cc(-c2cccc(Br)c2)no1 | 7% | -6% | 2.8µM* | -2% | -43% | 18%
COC(=O)C[C@H]1C[C@H]2c3cc(NS(=O)(=O)c4cccc(OC)c4)ccc3O[C@H]2[C@@H](CO)O1 | . | . | 6% | -19% | -21% | 11%
Cc1cccc(N(C)S(=O)(=O)c2csc(C(N)=O)c2)c1 | -9% | 0% | 19% | -12% | i | 3%
COc1ccc2ccccc2c1-c1sc(Nc2ccccc2)n[n+]1-c1ccc(F)cc1 | 14% | 0% | ? | 5µM* | -26% | -2%
CN(C)C(CNC(=O)c1ccc(Cl)c(S(=O)(=O)N2CCCCCC2)c1)c1ccccc1 (stereo not given) | 14% | 2% | 7.9µM* | 0% | -31% | 9%
Cc1ccc(S(=O)(=O)c2cnc(SC(C)C(=O)Nc3ccccc3)[nH]c2=O)cc1 (stereo not given) | -24% | 1% | 50% | -1% | -13% | -3%
Cc1c(CN(C)C)c2c(n1C)C(=O)c1ccc(Br)cc1-2 | 5% | 11% | 132% | 8.9µM* | -2%[57.5 µM] | 0%
COC(=O)c1ccc2nc(-c3cccc(N)c3)cn2c1 | -32% | -7% | 5.6µM* | -4% | -23% | -5%
COc1ccccc1-c1ccc2c(c1)C(C)(Cc1cc(Cl)ccc1C(F)(F)F)C(=O)N2 (stereo not given) | . | . | ? | ? | -33% | -7%
CCN(CC(=O)Nc1ccccc1C(F)(F)F)C(=O)c1ccccc1OCc1ccc(F)cc1 | 5% | . | 10µM* | -2% | -26% | -1%
Cc1ccc(CNC(=O)c2ccc(-c3nc(CN4CCc5ccccc54)c(C)o3)cc2)cc1 | 5% | -14% | -25% | -7% | -25% | -7%
CCc1cc2c(cc3c(=O)n(CC(=O)NC(C)C)nc(CC)n32)s1 | 0% | -5% | 5% | -1% | -14% | .
CCCCOc1ccccc1NC(=O)CC1Sc2ccccc2NC1=O (stereo not given) | -29% | 13% | 13% | 10% | -21% | -5%
COc1ccc(CNC(=O)COC(=O)c2ccc(F)c(S(=O)(=O)N3CCOCC3)c2)cc1 | 6% | -1% | 25% | -4% | -12% | 0%
CN(C)S(=O)(=O)c1ccc(N2C(=O)CC2(/C=C/c2ccccc2)C(=O)NC2CCCC2)cc1 (stereo not given) | -25% | -8% | 6% | -4% | -12% | -3%
CC1(C)C(=O)N(OCc2ccccc2)C(C)(C)C(=O)N1OCc1ccccc1 | -9% | -3% | 10µM* | -4% | -29% | 1%
SMILES | RGS4 inhibitor | GCN5L2 inh | GLP-1R inv ag | GLP1R cytotox | PTHR1 agonist | GLP1R ag
S=C1Nc2ccccc2CS1 | . | . | ? | ? | -4% | -7%
CC(OC(=O)c1cc(S(=O)(=O)N2CCOCC2)ccc1F)C(=O)NCC1CCCCC1 (stereo not given) | 2% | 0% | -21% | 6% | -18% | 8%
Cc1ccc(S(=O)(=O)N(CC(=O)Nc2cccnc2)c2cccc(Br)c2)cc1 | -14% | -16% | 4.5µM* | 0% | i | 4%
CC(C)c1cc(NC(=O)c2ccccc2)cc(C(C)C)c1O | 9% | -4% | 11µM* | -2% | -9% | 10%
O=C(NCCC(=O)N(Cc1ccco1)Cc1cccs1)c1ccc([N+](=O)[O-])cc1 | ? | -27% | -12% | -5% | -21% | 0%
CN(C)CCCNc1oc(-c2cccc(Cl)c2)nc1C#N | 6% | -6% | 6.3µM* | -2% | -5%[57.5 µM] | -2%
COc1cc(OC)c(OC)cc1CN(C)C(c1ccccc1)c1nnnn1-c1ccccc1C (stereo not given) | -13% | -7% | 11µM* | -6% | -15% | 9%
CCOC(=O)c1cc(-c2ccccc2)nc2c(O)cccc12 | -26% | . | ? | ? | -17% | 12%
CCc1ccc(-c2csc(NC(=O)C3CCCO3)c2C(=O)OC(C)C)cc1 (stereo not given) | -14% | -6% | 1.3µM* | 21% | ? | -2%
COc1cc(-c2nnc(SCC(=O)Oc3ccccc3Cl)o2)cc(OC)c1OC | -5% | -8% | 4% | -8% | 0% | .
COC(=O)c1ccccc1NC(=O)N1c2ccccc2Sc2ccccc21 | -11% | -10% | 10µM* | 28% | i | 26%
O=C1CN(C(=O)c2ccccc2)C(c2ccccc2)c2cc(F)ccc2N1 (stereo not given) | 12% | -2% | -20% | -9% | -5% | 12%
CCCn1c2ccc(C)cc2c2nnc(SCCN3CCCCC3)nc21 | -30% | -17% | 7.1µM*! | -13% | 1% | 15%
Cc1ccc2c(=O)cc(C(=O)Nc3ccc(S(=O)(=O)N4CCCCCC4)cc3)oc2c1C | 13% | -7% | 14% | 4% | i | .
Cc1ccc([C@@H]2CC(=O)[C@@H]3CN(S(=O)(=O)c4ccc(C)cc4)[C@H](c4ccccc4)C[C@@H]3N2S(=O)(=O)c2ccc(Cl)cc2)cc1 | . | . | 14% | 5% | -22% | 1%
COc1ccc(-c2nnc(NC(=O)c3ccccc3C)o2)cc1 | -27% | -15% | 10µM* | ? | -11% | -3%
CCNc1nc(NC(C)C)nc(OCC)n1 | 8% | -3%[0.501 µM] | 39% | 5% | -13%[57.5 µM] | 7%

Screening data deposited in PubChem by National Center for Advancing Translational Sciences (NCATS).
